PubChem BioAssay (EPA / NIEHS)
The source holds several records for some structures; these can differ, active in one and inactive in another. Calls of active or inactive are those of the source. How the source made its calls: active means hit-call score of the fitted dose curve at least 0.9, where 1 is the maximum; inactive means score below 0.9.

Tests used:
[1] = ATG_E_Box_CIS: Attagene CIS-FACTORIAL HepG2 Assay for human Enhancer Box (E-box) (AID 2282936); conditions: HepG2 E-box cis-reporter transcription, actives raise or lower the signal
Outline: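 HepG2 cells transiently transfected with multiplexed cis-element reporter units, dosed 24 h; reporter mRNA quantified by RT-PCR, 6-FAM labelling, HpaI digestion and capillary electrophoresis. E-box (USF1) signal fitted bidirectionally vs DMSO.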

[2] = ATG_EGR_CIS: Attagene CIS-FACTORIAL HepG2 Assay for human Early Growth Response 1 (EGR1) (AID 2282938); conditions: HepG2 Attagene CIS-FACTORIAL EGR reporter mRNA; actives raise or lower the signal
Outline: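 Activity is taken as induction or loss of reporter mRNA versus DMSO, fitted bidirectionally. Transcripts from cis-regulated reporter units in transiently transfected HepG2 were measured after 24 h by RT-PCR with capillary electrophoresis.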

[3] = ATG_M_19_CIS: Attagene CIS-FACTORIAL HepG2 Assay for M19 Transcription Factor (Internal Marker) (AID 2282939); conditions: HepG2 Attagene CIS-FACTORIAL M19 internal marker reporter; actives raise or lower the signal
Outline: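 Chemical-treated HepG2 (24 h) with MRTU constructs; reporter transcripts detected by fluorescent RT-PCR fragment analysis on capillary electrophoresis. Internal background marker, DMSO as baseline.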

[4] = ATG_ERE_CIS: Attagene CIS-FACTORIAL HepG2 Assay for Estrogen Response Element (ERE) (AID 2282940); conditions: HepG2 ERE cis-reporter, Attagene RNA transcript; actives raise or lower the signal
Outline: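 Human liver cells (HepG2) bearing transiently transfected, promoter-regulated reporter units were exposed 24 h. Reporter mRNA induction was detected by capillary electrophoresis of labelled RT-PCR products and fitted bidirectionally to DMSO.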

[5] = ATG_Ets_CIS: Attagene CIS-FACTORIAL HepG2 Assay for human Erythroblast Transformation Specific (ETS) (AID 2282941); conditions: HepG2 ETS cis-reporter transcription, actives raise or lower the signal
Outline: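 Human HepG2 hepatoma cells were transiently transfected with promoter-driven reporter constructs and treated for 24 hours. Reporter transcripts were quantified by RT-PCR with fluorescent primer extension; bidirectional curve fitting used DMSO as reference.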

[6] = biological target: Hepatocyte nuclear factor 3-beta (Homo sapiens) (UniProt Q9Y261); assay: ATG_FoxA2_CIS: Attagene CIS-FACTORIAL HepG2 Assay for human Forkhead box A2 (FOXA2) (AID 2282942); conditions: HepG2 cis-reporter transcription factor activity, 24 h; actives raise or lower the signal
Chain of Hepatocyte nuclear factor 3-beta (Homo sapiens) (Q9Y261 whole entry, looked up): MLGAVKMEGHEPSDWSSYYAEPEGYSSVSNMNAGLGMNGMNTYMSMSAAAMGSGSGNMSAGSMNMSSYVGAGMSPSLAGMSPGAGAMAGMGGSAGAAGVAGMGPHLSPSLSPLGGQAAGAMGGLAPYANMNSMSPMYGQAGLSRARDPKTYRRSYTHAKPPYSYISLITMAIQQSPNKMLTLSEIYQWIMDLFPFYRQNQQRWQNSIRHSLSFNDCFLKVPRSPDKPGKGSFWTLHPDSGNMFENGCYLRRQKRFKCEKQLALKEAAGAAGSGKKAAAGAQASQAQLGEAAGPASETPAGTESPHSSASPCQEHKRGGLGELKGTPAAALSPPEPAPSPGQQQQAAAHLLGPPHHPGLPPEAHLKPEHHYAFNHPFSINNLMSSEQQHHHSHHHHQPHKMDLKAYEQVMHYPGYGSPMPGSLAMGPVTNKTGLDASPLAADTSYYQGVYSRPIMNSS
Outline: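 Reporter transcript induction is measured by fluorescence after capillary electrophoresis of RT-PCR products from HepG2 cells exposed 24 h. Cis-regulated reporter units report endogenous factor activity; curves fitted both directions against DMSO.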

[7] = ATG_FoxO_CIS: Attagene CIS-FACTORIAL HepG2 Assay for human Forkhead box O (FoxO) (AID 2282943); conditions: HepG2 Attagene cis-reporter, FoxO element, mRNA; actives raise or lower the signal
Outline: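 Read-out: fluorescence of 6-FAM-labelled reporter cDNA fragments resolved by capillary electrophoresis. Transiently transfected HepG2 cells were dosed for 24 h; activity fitted in both directions relative to DMSO controls.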

[8] = ATG_GATA_CIS: Attagene CIS-FACTORIAL HepG2 Assay for human GATA Binding Protein (AID 2282944); conditions: HepG2 GATA cis-element reporter, Attagene multiplex mRNA; actives raise or lower the signal
Outline: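 Transfected cis-reporter HepG2 cells were treated with chemicals for 24 hours. Total RNA was then converted to cDNA, amplified with reporter-specific primers and analysed by fluorescent capillary electrophoresis, using DMSO-treated wells as baseline.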

[9] = ATG_GLI_CIS: Attagene CIS-FACTORIAL HepG2 Assay for human Zinc Finger Protein GLI1 (AID 2282945); conditions: HepG2, Attagene cis-factorial reporter mRNA, GLI element; actives raise or lower the signal
Outline: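 Transiently transfected HepG2 cells report endogenous transcription factor activity via cis-element-driven reporter units. After 24 h compound exposure, reporter mRNA was measured by RT-PCR with capillary electrophoresis; bidirectional fitting against DMSO baseline.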

[10] = biological target: Bile acid receptor (Homo sapiens) (UniProt Q96RI1); assay: ATG_IR1_CIS: Attagene CIS-FACTORIAL HepG2 Assay for human Nuclear Receptor Subfamily 1 Group H Member 4 (NR1H4), IR1 submotif (AID 2282946); conditions: IR1 reporter transcription, actives raise or lower the signal
Chain of Bile acid receptor (Homo sapiens) (Q96RI1 whole entry, looked up): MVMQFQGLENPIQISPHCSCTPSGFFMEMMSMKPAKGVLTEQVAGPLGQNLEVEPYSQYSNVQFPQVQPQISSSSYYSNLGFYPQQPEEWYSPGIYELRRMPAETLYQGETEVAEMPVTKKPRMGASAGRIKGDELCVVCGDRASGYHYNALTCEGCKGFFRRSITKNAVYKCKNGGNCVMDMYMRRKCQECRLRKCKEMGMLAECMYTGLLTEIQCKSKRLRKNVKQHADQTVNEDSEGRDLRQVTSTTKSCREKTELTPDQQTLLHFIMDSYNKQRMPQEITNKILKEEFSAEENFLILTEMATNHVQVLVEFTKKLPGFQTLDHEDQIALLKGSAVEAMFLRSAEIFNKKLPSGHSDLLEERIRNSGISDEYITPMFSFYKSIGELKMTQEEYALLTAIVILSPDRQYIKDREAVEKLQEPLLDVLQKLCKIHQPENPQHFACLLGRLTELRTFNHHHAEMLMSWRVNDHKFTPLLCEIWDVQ
Outline: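 HepG2 cells transiently transfected with multiple cis-promoter-driven reporter units to measure endogenous transcription factor activity; 24 h exposure. Reporter mRNA read by RT-PCR, FAM labelling, HpaI digestion and capillary electrophoresis. Bidirectional fit versus DMSO.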

[11] = ATG_GRE_CIS: Attagene CIS-FACTORIAL HepG2 Assay for human Glucocorticoid Response Elements (GRE) (AID 2282947); conditions: HepG2 GRE cis-reporter, Attagene multiplex mRNA; actives raise or lower the signal
Outline: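 Transiently transfected HepG2 cells carrying GRE cis-reporter units (endogenous TF activity) dosed 24 h; reporter mRNA quantified by RT-PCR, 6-FAM labelling, HpaI digestion and capillary electrophoresis. Bidirectional fit versus DMSO baseline.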

[12] = ATG_ISRE_CIS: Attagene CIS-FACTORIAL HepG2 Assay for human Interferon Regulatory Factor 1 (IRF1) binding to an Interferon-Stimulated Response Element (ISRE) (AID 2282948); conditions: HepG2 ISRE cis-reporter (Attagene), mRNA transcription readout; actives raise or lower the signal
Outline: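 Cell-based cis-reporter assay; HepG2; 24 h exposure; reporter mRNA by RT-PCR plus capillary electrophoresis fluorescence; activity in either direction scored relative to DMSO.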

[13] = ATG_M_32_CIS: Attagene CIS-FACTORIAL HepG2 Assay for M32 Transcription Factor (Internal Marker) (AID 2282949); conditions: HepG2 Attagene cis-factorial M32 reporter, mRNA; actives raise or lower the signal;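 further: background control marker of the multiplexed CIS panel rather than a real target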
Outline: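 HepG2 cells transiently transfected with multiplexed cis-regulated reporter units, dosed 24 h. Reporter mRNA quantified by RT-PCR, 6-FAM labelling, HpaI digestion and capillary electrophoresis; bidirectional fit vs DMSO.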

[14] = biological target: Hypoxia-inducible factor 1-alpha (Homo sapiens) (UniProt Q16665); assay: ATG_HIF1a_CIS: Attagene CIS-FACTORIAL HepG2 Assay for human Hypoxia Inducible Factor 1 (HIF1A) (AID 2282951); conditions: HepG2 Attagene cis-factorial HIF1a reporter transcription; actives raise or lower the signal
Chain of Hypoxia-inducible factor 1-alpha (Homo sapiens) (Q16665 whole entry, looked up): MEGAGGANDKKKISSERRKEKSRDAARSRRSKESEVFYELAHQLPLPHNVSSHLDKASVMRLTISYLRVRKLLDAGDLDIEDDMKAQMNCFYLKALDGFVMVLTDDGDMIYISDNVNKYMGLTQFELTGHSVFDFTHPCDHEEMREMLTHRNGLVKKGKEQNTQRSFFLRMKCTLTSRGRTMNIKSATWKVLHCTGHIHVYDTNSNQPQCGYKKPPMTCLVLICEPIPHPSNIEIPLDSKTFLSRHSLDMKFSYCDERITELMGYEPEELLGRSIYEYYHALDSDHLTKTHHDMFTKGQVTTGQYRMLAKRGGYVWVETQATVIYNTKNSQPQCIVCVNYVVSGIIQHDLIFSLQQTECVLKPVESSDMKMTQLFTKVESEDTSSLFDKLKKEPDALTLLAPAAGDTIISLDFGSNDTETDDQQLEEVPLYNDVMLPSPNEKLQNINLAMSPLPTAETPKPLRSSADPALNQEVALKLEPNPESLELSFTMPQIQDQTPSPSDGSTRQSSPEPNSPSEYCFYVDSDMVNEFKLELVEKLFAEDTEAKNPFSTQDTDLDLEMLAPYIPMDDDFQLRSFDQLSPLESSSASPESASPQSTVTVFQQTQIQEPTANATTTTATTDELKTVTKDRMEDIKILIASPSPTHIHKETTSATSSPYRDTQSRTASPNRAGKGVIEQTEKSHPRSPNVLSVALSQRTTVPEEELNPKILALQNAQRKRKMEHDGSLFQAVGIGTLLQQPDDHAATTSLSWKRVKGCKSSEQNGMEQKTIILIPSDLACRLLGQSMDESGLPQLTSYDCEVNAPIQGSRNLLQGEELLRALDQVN
Outline: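 Fluorescence intensity of capillary-separated, 6-FAM-labelled reporter amplicons gives mRNA induction in HepG2 cells carrying transfected cis-promoter reporter units; cells exposed 24 h, responses fitted up or down from DMSO.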

[15] = biological target: Heat shock factor protein 1 (Homo sapiens) (UniProt Q00613); assay: ATG_HSE_CIS: Attagene CIS-FACTORIAL HepG2 Assay for human Heat Shock Transcription Factor 1 (HSE) (AID 2282953); conditions: HepG2 HSE cis-reporter, Attagene RNA transcription; actives raise or lower the signal
Chain of Heat shock factor protein 1 (Homo sapiens) (Q00613 whole entry, looked up): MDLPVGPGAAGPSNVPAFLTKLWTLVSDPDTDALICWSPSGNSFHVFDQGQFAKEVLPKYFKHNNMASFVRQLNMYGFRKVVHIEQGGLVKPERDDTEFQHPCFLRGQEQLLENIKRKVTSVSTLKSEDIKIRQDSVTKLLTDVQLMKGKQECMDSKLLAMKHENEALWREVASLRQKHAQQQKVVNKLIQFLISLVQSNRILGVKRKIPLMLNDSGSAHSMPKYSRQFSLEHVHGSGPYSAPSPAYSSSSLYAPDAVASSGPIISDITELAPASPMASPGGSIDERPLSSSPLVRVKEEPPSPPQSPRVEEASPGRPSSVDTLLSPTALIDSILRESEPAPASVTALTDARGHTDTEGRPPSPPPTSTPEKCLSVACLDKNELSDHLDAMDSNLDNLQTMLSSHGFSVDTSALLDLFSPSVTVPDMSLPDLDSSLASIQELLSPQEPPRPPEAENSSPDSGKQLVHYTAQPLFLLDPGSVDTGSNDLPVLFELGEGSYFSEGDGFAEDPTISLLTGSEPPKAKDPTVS
Outline: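 Liver-derived HepG2 cells carry transiently introduced multiple reporter units governed by cis promoters. Reporter RNA measured 24 h post-dose through reverse transcription, PCR amplification, fluorescent labelling and capillary electrophoresis, normalised to DMSO.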

[16] = ATG_PBREM_CIS: Attagene CIS-FACTORIAL HepG2 Assay for human Phenobarbital-responsive Enhancer Module (PBREM) (AID 2282955); conditions: HepG2 PBREM cis-reporter, Attagene multiplexed transcription; actives raise or lower the signal
Outline: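 Cells were transfected with cis-element reporter units and treated for 24 h, after which RNA was extracted and reporter transcripts measured by RT-PCR and capillary electrophoresis.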

[17] = ATG_M_61_CIS: Attagene CIS-FACTORIAL HepG2 Assay for M61 Transcription Factor (Internal Marker) (AID 2282937); conditions: HepG2 Attagene CIS-FACTORIAL M61 internal marker reporter; actives raise or lower the signal
Outline: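 Endogenous transcription factor activity in HepG2 is read through transiently transfected cis-element reporter units. After 24 h dosing, RNA undergoes reverse transcription, PCR and primer extension with 6-FAM before capillary electrophoresis; DMSO-referenced bidirectional fit.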

[18] = ATG_M_06_CIS: Attagene CIS-FACTORIAL HepG2 Assay for M06 Transcription Factor (Internal Marker) (AID 2282950); conditions: HepG2 Attagene CIS-FACTORIAL M06 internal marker reporter; actives raise or lower the signal
Outline: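 Cells (HepG2, transiently carrying cis-driven reporter units) receive chemical for 24 h before RNA isolation. Reporter cDNA is PCR-amplified, FAM-labelled by primer extension, HpaI-digested and sized on a capillary analyser.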

[19] = biological target: Hepatocyte nuclear factor 6 (Homo sapiens) (UniProt Q9UBC0); assay: ATG_HNF6_CIS: Attagene CIS-FACTORIAL HepG2 Assay for human Hepatocyte Nuclear Factor 6 (HNF6) (AID 2282952); conditions: HepG2 Attagene cis-factorial HNF6 reporter transcription; actives raise or lower the signal
Chain of Hepatocyte nuclear factor 6 (Homo sapiens) (Q9UBC0 whole entry, looked up): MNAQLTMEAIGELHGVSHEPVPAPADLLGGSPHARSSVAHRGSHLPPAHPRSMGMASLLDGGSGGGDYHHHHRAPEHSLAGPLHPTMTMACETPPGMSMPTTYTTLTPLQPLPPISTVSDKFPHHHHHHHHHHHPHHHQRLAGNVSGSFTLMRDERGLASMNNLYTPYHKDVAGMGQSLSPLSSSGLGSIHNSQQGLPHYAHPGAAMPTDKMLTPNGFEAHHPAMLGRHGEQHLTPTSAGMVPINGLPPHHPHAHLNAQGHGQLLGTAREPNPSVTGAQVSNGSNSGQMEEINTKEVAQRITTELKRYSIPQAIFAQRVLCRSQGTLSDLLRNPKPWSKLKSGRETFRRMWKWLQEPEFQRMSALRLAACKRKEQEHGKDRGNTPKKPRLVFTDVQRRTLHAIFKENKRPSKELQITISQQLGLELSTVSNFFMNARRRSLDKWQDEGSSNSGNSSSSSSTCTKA
Outline: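 HepG2 cells transiently transfected with cis-element-driven multiple reporter transcription units, dosed 24 h; reporter mRNA quantified by RT-PCR, FAM primer extension, HpaI digestion and capillary electrophoresis; bidirectional fit versus DMSO baseline.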

Measured: AC50

OCCOc1ccccc1
inactive: [1] | [2] | [3] | [4] | [5] | [6] | [7] | [8] | [9] | [10] | [11] | [12] | [13] | [14] | [15] | [16]

CC(C)OC(=O)Nc1cccc(Cl)c1
inactive: [1] | [17] | [3] | [4] | [5] | [6] | [7] | [9] | [10] | [12] | [13] | [14] | [15]
active: [2] 94.5 µM

Oc1ccc(Cl)cc1Cc1ccccc1
active: [1] 11.1 µM | [2] 14.9 µM | [5] 16.3 µM | [7] 20.4 µM | [9] 16.4 µM | [15] 17.3 µM | [16] 13.6 µM
inactive: [1] | [2] | [3] | [5] | [6] | [7] | [9] | [11] | [12] | [13] | [18] | [14] | [19] | [15] | [16]

O=[N+]([O-])/N=C1\NCCN1Cc1ccc(Cl)nc1
inactive: [1] | [17] | [2] | [3] | [4] | [5] | [6] | [7] | [9] | [10] | [11] | [12] | [13] | [14] | [15] | [16]

CCOC1Oc2ccc(OS(C)(=O)=O)cc2C1(C)C (configuration not stated)
inactive: [1] | [17] | [2] | [3] | [4] | [5] | [6] | [7] | [9] | [12] | [13] | [14] | [19]
active: [16] 34 µM

COc1nn(CSP(=S)(OC)OC)c(=O)s1
active: [4] 24.8 µM | [16] 50 µM
inactive: [1] | [17] | [2] | [3] | [5] | [6] | [7] | [9] | [10] | [11] | [12] | [13] | [14] | [19] | [15]

Cc1cc(C)nc(NC(=O)NS(=O)(=O)c2ccccc2C(=O)OC2COC2)n1
active: [2] 79 µM | [4] 71 µM | [15] 76.2 µM
inactive: [1] | [3] | [5] | [6] | [7] | [8] | [9] | [10] | [11] | [12] | [13] | [18] | [14] | [19] | [16]
